Hits are enriched below; roughly 3% of the tested compounds scored in any of these assays.
PP5 primary = PP5 phosphatase inhibitors, primary screen, biochemical, fluorescence; 320,000 tested, 0.18% active; AID 1987, 2009; inhibition, % at 6.7 µM; purified PP5c, OMFP substrate fluorescence;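 active = inhibition above the campaign's mean inhibition across all tested compounds plus 3 SD, cut at about 9.5% in these data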;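 also: 0% = DMSO only and 100% = 100 µM cantharidin control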
Target sequence (P53041 whole entry, looked up): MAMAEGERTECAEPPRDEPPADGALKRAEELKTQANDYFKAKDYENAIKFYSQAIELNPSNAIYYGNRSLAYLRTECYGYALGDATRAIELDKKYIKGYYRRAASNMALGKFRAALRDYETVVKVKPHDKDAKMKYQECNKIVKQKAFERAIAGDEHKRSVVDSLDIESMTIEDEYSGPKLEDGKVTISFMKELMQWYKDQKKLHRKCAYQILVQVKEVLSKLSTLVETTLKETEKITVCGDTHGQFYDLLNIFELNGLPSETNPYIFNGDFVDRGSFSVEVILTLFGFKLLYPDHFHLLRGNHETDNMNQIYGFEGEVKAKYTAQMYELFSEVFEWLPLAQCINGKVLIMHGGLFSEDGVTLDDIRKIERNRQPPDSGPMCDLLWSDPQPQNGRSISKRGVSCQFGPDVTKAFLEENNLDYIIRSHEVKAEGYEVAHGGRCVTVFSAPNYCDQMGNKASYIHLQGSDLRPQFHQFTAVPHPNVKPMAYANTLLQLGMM
PAFAH1B2 inh = PAFAH1B2 enzyme inhibitors, primary screen, biochemical, fluorescence polarization, human; Platelet-activating factor acetylhydrolase IB subunit alpha2 (Homo sapiens), P68402; recombinant PAFAH1B2, FP-rhodamine activity probe; inhibition, % at 3.39 µM; 340,000 tested, 1.2% active;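 active = inhibition above the mean of all tested compounds plus 3 SD, cut at about 24% in these data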;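 also: 0% = enzyme with DMSO and 100% = wells lacking PAFAH1B2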
PAFAH1B3 FP inh = PAFAH1B3 enzyme inhibitors, primary screen, biochemical, fluorescence polarization, human. recombinant PAFAH1B3, FP-rhodamine probe. inhibition, % at 3.39 µM. 340,000 tested, 0.28% active. AID 492972, 2010;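 active = inhibition above the screen-wide average of all tested compounds plus 3 SD, cut at about 25% in these data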;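 also: 0% = enzyme with DMSO only and 100% = wells lacking PAFAH1B3 protein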
CTSL1 counter = Fasciola hepatica cathepsin L1 inhibitors, primary screen, counter-screen for PFM18AAP inhibitor project, biochemical, QFRET, fluorogenic peptide substrate | recombinant F. hepatica cathepsin L1, Z-Leu-Arg-MCA fluorescence | inhibition, % at 5.96 µM | 300,000 tested, 0.49% active | AID 1906, 2009;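 active = inhibition above the mean of all tested compounds plus 3 SD, set per screening campaign, cut at about 17% in these data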;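 also: 0% = plate median of test compound wells and 100% = 1 µM Z-Phe-Ala-diazomethylketone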
PAFAH2 FP inh = PAFAH2 enzyme inhibitors, primary screen, biochemical, fluorescence polarization, human. recombinant PAFAH2, FP-rhodamine activity probe. AID 492956, 2010. inhibition, % at 3.39 µM. 340,000 tested, 0.99% active;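 active = inhibition above the mean over all tested compounds plus 3 SD, cut at about 30% in these data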;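 also: inhibitors block probe labeling of enzyme so polarization drops; 0% = enzyme with DMSO and 100% = wells lacking PAFAH2 protein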
pPAFAH FP inh = pPAFAH enzyme inhibitors, primary screen, biochemical, fluorescence polarization, human; Platelet-activating factor acetylhydrolase (Homo sapiens), Q13093; recombinant pPAFAH, FP-rhodamine probe fluorescence polarization; inhibition, % at 3.39 µM; 330,000 tested, 1.5% active; AID 463082, 2010;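 active = inhibition above the mean inhibition across the screen plus 3 SD, cut at about 25% in these data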;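 also: inhibitors block binding of the rhodamine activity-based probe so polarization drops; 0% = enzyme with DMSO and 100% = wells lacking pPAFAH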
The depositor's hits bear a star; / = not tested or not shown.

SMILES | PP5 primary | PAFAH1B2 inh | PAFAH1B3 FP inh | CTSL1 counter | PAFAH2 FP inh | pPAFAH FP inh
CC(C)c1ccc(S(=O)(=O)/N=C2\C=C(NS(=O)(=O)c3ccccc3)C(=O)c3ccccc32)cc1 | 3 | 23 | -2 | 2 | 26 | 26*
CCCOc1ccc(C(=O)Nc2cc(S(=O)(=O)N3CCOCC3)ccc2N2CCN(CC)CC2)cc1OC | / | -3 | 6 | / | -1 | /
CCOc1cc(N2CCOCC2)c(OCC)cc1NC(=O)COC(=O)c1cc(C)cc(C)c1 | 3 | -4 | -9 | 50* | 0 | 5
Cc1ccc(-n2c(Cc3cccs3)nnc2SCC(=O)Nc2ccc(S(N)(=O)=O)cc2)cc1 | 3 | 7 | 8 | 4 | 9 | 26*
COc1ccc(-c2cc(=O)oc3cc(OC(C)C(=O)O)ccc23)cc1 (configuration not stated) | -1 | 1 | 7 | 3 | -8 | -5
O=[N+]([O-])c1ccc(N/N=C\c2cccn2-c2ccccc2)nc1 | 4 | 6 | 0 | 3 | -2 | 29*
NC(=S)N/N=C1\CCOc2ccc(Cl)cc21 | 0 | 4 | 5 | 63* | -2 | 7
Cc1ccccc1NC(=O)CCN1CCc2ccccc2C1 | -2 | 0 | 4 | -1 | 6 | -3
C[C@@H]1COC(=O)[C@@H](Cc2ccc(F)cc2)C/C=C\C[C@@H](CC(=O)N[C@H](CO)Cc2ccccc2)C(=O)N1 | / | 1 | 11 | / | 4 | 1
C[C@@H]1CN(C(=O)c2ccc(OC3CCN(S(=O)(=O)N(C)C)CC3)cc2)C[C@H](C)O1 | 2 | -2 | -9 | 7 | -8 | -4
COc1cc(C(=O)NC(=S)Nc2ccc(N3CCCC3)cc2)cc(OC)c1OC | 0 | 7 | 3 | -1 | 3 | 3
C/C(=C1/SC(N2CC(C)OC(C)C2)=NC1=O)c1ccccc1 (configuration not stated) | 1 | 8 | 6 | 2 | -1 | 28*
NC(=O)COC(=O)c1ccccc1Nc1ccc(SC(F)F)cc1 | 6 | 1 | 7 | 1 | -1 | 20
COc1cccc(/C=C2/Sc3ccc(C(=O)NCCN4CCCC4)cc3NC2=O)c1 | 5 | -1 | 3 | 1 | -8 | 34*
O=C(CCCNC(=O)c1ccc(Cl)cc1)NCc1ccccc1F | 0 | 5 | 11 | 3 | -4 | 6
Cc1cccc(N2C(=O)C(Cl)=C(N3CCOCC3)C2=O)c1 | 3 | 3 | 11 | 28* | -5 | -10
Cc1ccc(-c2ccc(/C=C/C(=O)c3ccccc3)o2)cc1 | -1 | -3 | 3 | 41* | -4 | 17
Cc1cc(C(=O)N/N=C/c2c3ccccc3cc3ccccc23)n[nH]1 | 2 | 6 | 12 | 0 | 7 | 8
CC1CC(NS(=O)(=O)c2cccs2)CC(C)(C)C1 (configuration not stated) | -1 | 29* | 15 | 14 | 8 | -3
O=C(CN1C(=O)NC2(CCCCCC2)C1=O)c1cccs1 | 0 | -1 | 8 | / | 8 | 7
COc1ccc(C(=O)CC2(C(=O)O)CCCCC2)cc1 | -1 | 6 | 7 | 1 | -4 | 3
O=C(NNS(=O)(=O)c1ccc(Br)cc1)c1ccccc1-n1cccc1 | 2 | 29* | 8 | -1 | 3 | -1
Oc1ccc(Br)cc1/C=N/n1c(COc2ccccc2)n[nH]c1=S | / | 28* | 0 | / | 10 | /
CC1(OC(=O)c2cccs2)C(=O)C=C2C=C3CCCN3C=C2C1=O (configuration not stated) | 6 | 7 | 11 | 3 | 22 | 28*
C/C=C/C=C/[C@H]1Cc2cc(O)cc(O)c2O1 | -3 | / | / | -2 | / | 36*
SMILES | PP5 primary | PAFAH1B2 inh | PAFAH1B3 FP inh | CTSL1 counter | PAFAH2 FP inh | pPAFAH FP inh
O=C(c1cc(COc2ccc(F)cc2Cl)on1)N1CCN(C2CCCC2)CC1 | 3 | 1 | 4 | 0 | -7 | 26*
O=C(Oc1oc(-c2ccco2)nc1C=Nc1ccc(Cl)cc1)c1ccco1 | 0 | 9 | 11 | 15 | 48* | 26*
O=C(COC(=O)C1CCN(c2ccc(C(F)(F)F)cn2)CC1)c1ccc(Cl)cc1 | 2 | -5 | -6 | 5 | -9 | 5
NC(=O)CC(NC(=O)Cc1ccc(Br)cc1)c1ccc(N2CCC(Br)CC2)c([N+](=O)[O-])c1 (configuration not stated) | 0 | -2 | 4 | 0 | -3 | 26*
O=C(Cc1ccc(Br)cc1)Nc1ncc([N+](=O)[O-])s1 | 1 | 35* | 12 | -4 | 11 | 15
COc1ccc([C@H]2CC(=O)C=C(c3ccc4ncccc4c3)C2)cc1OC | / | 2 | 5 | / | 2 | 2
CSCc1ccc(C(=O)NCC(c2cccs2)N2CCOCC2)cc1 (configuration not stated) | -1 | -3 | -4 | 2 | 1 | -3
CC(=O)Oc1c(I)cc(I)cc1C(=O)Nc1ccc(Cl)cc1 | 5 | 25* | 10 | -1 | 3 | 25*
CCN(CC)S(=O)(=O)c1ccc(N2CCCC2)c(NC(=O)CC(C)(C)C)c1 | 0 | 8 | 7 | 20* | 6 | -2
Cc1ccc(C)c(OCCC(=O)OCc2csc(CC(=O)Nc3ccccc3C)n2)c1 | / | -3 | -3 | / | -5 | /
C[C@@H]1CN([C@H](C)CO)C(=O)c2cc(NS(=O)(=O)c3ccc(F)cc3)ccc2O[C@@H]1CN(C)Cc1ccc(Cl)c(Cl)c1 | / | 25* | 7 | / | 10 | 29*
CNC(=O)CSc1nc2cc(S(=O)(=O)Nc3ccc(OC)cc3)ccc2o1 | 2 | 4 | 1 | 1 | 1 | 27*
NS(=O)(=O)c1cccc(NS(=O)(=O)c2ccc(/C=C/C(=O)OCC(=O)c3ccc(Br)cc3)cc2)c1 | 3 | 2 | 2 | -7 | 2 | 6
CCOc1ccc(NC(=O)C2CC(=O)N(c3ccccc3F)C2)cc1 (configuration not stated) | 0 | -4 | -7 | -3 | 10 | -2
Cc1ccc(CNC(=O)COc2ccc(C)nc2[N+](=O)[O-])cc1 | 2 | 6 | 1 | -1 | 3 | 2
CCOC(=O)/C(=C\c1ccc(C)cc1)NC(=O)c1ccccc1 | 1 | 4 | 0 | -2 | 2 | 5
c1ccc2c(c1)CCN(c1nc(CN3CCOCC3)nc3sc4c(c13)CCCC4)C2 | 4 | 3 | 4 | -1 | 4 | 32*
COc1ccc2c(c1)CC/C(=C\Nc1ccc3c(c1)OCO3)C2=O | 5 | 4 | 5 | 0 | 8 | 25*
Cc1cccc(CSc2nc3c(c(=O)[nH]2)CCC3)c1 | 0 | 0 | -5 | -2 | 14 | 20
O=C(NCCN1CCOCC1)c1ccc2c(c1)N(Cc1ccccc1F)C(=O)c1ccccc1S2(=O)=O | 1 | -1 | 0 | 18* | -3 | -9

Bioassay records as filed in PubChem.
